Coupling enz: counter-screen for Giardia aldolase inhibitors: coupling enzyme system; AID 2472; activity change, negative = inhibition, % at 58.2 µM, hits read low; actives 0.67% (n = 290,000); coupling enzyme system counterscreen, AmpLite Red fluorescence; in the data active means activity change below about -30%
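Fluorescence at 525 nm excitation and 598 nm emission measured inhibition of the coupled detection system without aldolase. Compounds (at 57.5 uM final) were preincubated 10 min at room temperature with coupling enzyme reagent before a 20 min substrate/AmpLite Red step.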
Tau fluor cs: counter-screen for tau fibril formation inhibitors | AID 1463 | Potency, µM (series often up to 57.7 µM) | tau K18 P301L Alexa594 fluorescence, heparin fibrillization | actives 0.93% (n = 280,000); further: nearly all actives have a fitted effect of over 55% in size
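Human K18 P301L tau (15 uM unlabeled plus 0.24 uM Alexa 594-labeled, final) in 100 mM sodium acetate pH 7 was mixed with compound and 20 uM heparin and incubated 6 hr at 37 C.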
G9a inh: blocks human histone lysine methyltransferase G9a; Q96KQ7; G9a H3K9 monomethylation, AlphaScreen, 2 h; Potency, µM (series often up to 102 µM), usual class: inhibitors; actives 8.8% (n = 350,000); AID 504332; further: nearly all actives have a fitted effect of over 75% in size
Target sequence (Q96KQ7 913-1193 limits assumed): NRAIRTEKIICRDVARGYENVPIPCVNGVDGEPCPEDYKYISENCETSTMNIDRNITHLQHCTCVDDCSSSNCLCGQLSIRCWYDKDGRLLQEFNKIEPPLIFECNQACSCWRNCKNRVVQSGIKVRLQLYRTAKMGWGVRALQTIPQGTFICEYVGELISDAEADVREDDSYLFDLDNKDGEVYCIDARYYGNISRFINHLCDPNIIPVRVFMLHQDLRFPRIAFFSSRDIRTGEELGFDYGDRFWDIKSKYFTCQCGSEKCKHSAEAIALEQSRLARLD
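G9a (20 nM) preincubated 15 min RT with compounds, then 500 nM biotinylated H3K9 peptide and 20 uM SAM added; 2 h RT reaction. Monomethyl-H3K9 product detected by AlphaScreen with anti-H3K9me1 antibody, streptavidin donor and anti-rabbit IgG acceptor beads.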
Tau FP inhib: inhibitors of human tau fibril formation; P10636; K18 P301L tau heparin fibrillization, Alexa594 FP, 6 h; Potency, µM (top dose mostly 57.7 µM), usual class: inhibitors; actives 0.39% (n = 280,000); AID 1468; further: nearly all actives have a fitted effect of over 55% in size
Target sequence (P10636 561-689 P618L limits assumed): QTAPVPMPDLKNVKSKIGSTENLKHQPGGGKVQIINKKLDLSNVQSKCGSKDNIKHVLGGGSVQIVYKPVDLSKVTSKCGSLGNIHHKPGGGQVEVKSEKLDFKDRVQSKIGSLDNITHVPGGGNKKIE
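Quantitative HTS format: compounds meet 15 uM recombinant K18 P301L tau and Alexa 594-tau tracer in 100 mM sodium acetate pH 7; 20 uM heparin triggers fibrillization at 37 C over 6 hr; FP gives the signal.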
Sfp PPTase inh: blocks B. subtilis Sfp PPTase activity | Q9F4F7 | Biochemical Sfp PPTase activity, qHTS | Potency, µM, usual class: inhibitors | actives 3.5% (n = 310,000) | AID 1490;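 further: the enzyme is Sfp with the accession as filed and its product quenches rhodamine fluorescence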
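Fluorescence-quenching assay with 15 nM Sfp, 5 uM rhodamine-CoA and 12.5 uM BHQ-2-labelled ybbR peptide in pH 7.6 Hepes/MgCl2 buffer. Enzyme was pre-incubated with compound for 15 min at room temperature. Rate was taken from the 30-min fluorescence change (525/598 nm).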
Tau ThT inhib: blocks human tau fibril formation measured by thioflavin T. P10636. actives 2.1% (n = 270,000). Potency, µM (series often up to 57.4 µM), usual class: inhibitors. recombinant tau K18 P301L (four-repeat tau fragment), heparin-induced fibrillization, ThT fluorescence; further: nearly all actives have a fitted effect of over 55% in size
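Heparin-induced (20 uM) aggregation of recombinant human K18 P301L tau, 15 uM unlabeled with 0.24 uM labeled, pH 7 acetate buffer, 6 hr at 37 C with compound. Fibrils quantified by 30 uM ThT fluorescence after 1 hr ambient incubation.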
Hits are given with their value; [ ] = dose if it differs, or a comment. In the library only some 11% were active in any assay of this set; here they are far more common. Unless noted, the call rests on the fitted dose curve; in most records, active means well fitted curve in the direction sought with a large enough effect; inconclusive means small, poorly fitted or top-dose-only effect, or another doubt; inactive means no such curve, though single readings can be large; an effect the other way counts as inactive or inconclusive.

For CCc1ccc(/C=C2/SC(=S)N(CCCC(=O)Nc3ccccc3C(=O)O)C2=O)cc1 the results were G9a inh inconclusive and Sfp PPTase inh inactive.
For CC1=C(C(=O)N2CCOCC2)C(c2ccccc2F)NC(=O)N1 (centres undefined) the results were Coupling enz inactive, Tau fluor cs inactive, G9a inh inactive, Tau FP inhib inactive, Sfp PPTase inh inactive and Tau ThT inhib inactive.
Screening CCOc1ccc(CCNC(=O)C2CCCN2C(=O)OCc2ccccc2)cc1OCC (centres undefined) returned Coupling enz inactive, Tau fluor cs inactive, G9a inh inactive, Tau FP inhib inactive, Sfp PPTase inh inactive and Tau ThT inhib inactive.
`O=C(NCSc1ccnc(SCNC(=O)c2ccc(F)cc2)n1)c1ccc(F)cc1` gave Coupling enz inactive, Tau fluor cs inactive, G9a inh 2.8µM, Tau FP inhib inactive, Sfp PPTase inh 8.9µM and Tau ThT inhib inactive.
Screening COc1ccc(Nc2nc(Nc3ccc(OC)cc3OC)nc(N3CCOCC3)n2)c(OC)c1 returned Tau fluor cs 2.8µM[quencher], G9a inh inconclusive, Tau FP inhib inactive and Tau ThT inhib inconclusive.
Screening Cc1ccc(S(=O)(=O)N[C@H](C(=O)OCC(=O)N2N=C(c3ccc(Cl)cc3)CC2c2ccco2)C(C)C)cc1 (some centres undefined) returned Coupling enz inactive, Tau fluor cs inactive, G9a inh inactive, Tau FP inhib inactive, Sfp PPTase inh 79.4µM and Tau ThT inhib inactive.
S=c1[nH]nc(-c2ccncc2)n1/N=C/c1cccc(Cl)c1 was read as Coupling enz inactive, Tau fluor cs inactive, G9a inh 1µM, Tau FP inhib inactive and Sfp PPTase inh inactive.
COc1ccc2c(c1)CCc1sc(NC(=O)c3ccco3)nc1-2 was read as Coupling enz inactive, Tau fluor cs 14.1µM[quencher], G9a inh 39.8µM, Tau FP inhib inactive, Sfp PPTase inh inconclusive and Tau ThT inhib 12.6µM.
For COc1cc(C)cc2oc(=O)c(CC(=O)NCCc3ccc(Cl)cc3)c(C)c12 the results were Tau fluor cs inactive, G9a inh inactive, Tau FP inhib inactive and Tau ThT inhib inactive.
CCCCN1C(=O)c2ccccc2C1C(=O)NC1CCCC1 (centres undefined) was read as Coupling enz inactive, Tau fluor cs inactive, G9a inh inactive, Tau FP inhib inactive, Sfp PPTase inh inactive and Tau ThT inhib inactive.
`O=C(OCC#CCNc1nnc(-c2cccc3ccccc23)o1)c1cccs1` gave G9a inh inactive[12.7 µM].
O=C(c1ccccc1Cl)N1CCSCC1 was read as Coupling enz inactive, Tau fluor cs inactive, Tau FP inhib inactive, Sfp PPTase inh inactive and Tau ThT inhib inactive.
CCOC(=O)N1CCN(Cc2nnc(-c3cccc(Br)c3)o2)CC1 was read as Coupling enz inactive, G9a inh inactive and Sfp PPTase inh inactive.
`COc1cc2c3c(c1)C1(C(=O)N3C(C)(C)C=C2C)C(C#N)=C(N)Oc2cc(C)oc(=O)c21` (centres undefined) gave Coupling enz inactive, Tau fluor cs inactive, G9a inh inactive, Tau FP inhib inactive, Sfp PPTase inh inactive and Tau ThT inhib inactive.
Screening N#C/C(=C\c1cccs1)C(=O)c1ccccc1Cl returned Coupling enz inactive, Tau fluor cs inactive, G9a inh 40µM, Tau FP inhib inactive, Sfp PPTase inh 28µM and Tau ThT inhib inactive.
For CCC(C)Nc1c([N+](=O)[O-])cc(C)cc1[N+](=O)[O-] (centres undefined) the results were Coupling enz inactive, Tau fluor cs inactive, G9a inh 40µM, Tau FP inhib inactive, Sfp PPTase inh inactive and Tau ThT inhib inactive.
COc1ccc(/C(O)=C2/C(=O)C(=O)N(c3ccccn3)C2c2cccc(Cl)c2)cc1 (centres undefined) was read as Coupling enz inactive, G9a inh 79µM and Sfp PPTase inh inactive.
Screening CCc1ccc(NC(=O)CC2C(=O)N(c3ccc(C)cc3)C(=O)N2C2CC2)cc1 (centres undefined) returned Coupling enz inactive, Tau fluor cs inactive, G9a inh inactive, Tau FP inhib inactive, Sfp PPTase inh inactive and Tau ThT inhib inactive.
Screening Cc1cc(=O)n2c(C(=O)Nc3ccc(C)c(Cl)c3)c(C(=O)Nc3ccccc3)sc2n1 returned Tau fluor cs inactive, G9a inh inconclusive, Tau FP inhib inactive and Tau ThT inhib inactive.
